PubChem BioAssay (NCI)
This is part of a sample that, as a whole, favours compounds with a hit. Of some 83,000 tested, about 20% had one in any assay.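 Growth was measured after 48 h exposure to one concentration of compound in 96-well plates. Values under 10 count as active.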 Activity calls are given as the source filed them.

Legend:
Experiment in all cases: NCI-60 one-dose screen, 48 h (100 = growth as untreated, 0 = no growth, -100 = all killed)
Details in all cases: 10 µM unless noted
[1] = tested on: DU-145 prostate
[2] = tested on: K-562 leukemia
[3] = tested on: MALME-3M melanoma
[4] = tested on: MDA-MB-231 breast
[5] = tested on: RXF 393 renal
[6] = tested on: SF-268 CNS
[7] = tested on: SF-295 CNS
[8] = tested on: SF-539 CNS
[9] = tested on: UACC-257 melanoma
[10] = tested on: M14 melanoma

Measured: growth

COc1ccc2c(c1)/C(=C1\S/C(=N/c3nnc(C)s3)NC1=O)C(=O)N2Cc1ccc(Cl)cc1
inactive: [1] 52.4% | [2] 38.3% | [3] 72.5% | [4] 89.5% | [5] 75.8% | [6] 46% | [7] 14.9% | [8] 48.7% | [9] 83.6% | [10] 45.6%

Cn1c2c(c3ccc(-c4ccn[nH]4)cc3c1=O)C(=O)c1ccccc1-2
inactive: [1] 15.9% | [2] 17.7% | [3] 55.8% | [4] 86.9% | [5] 91.5% | [6] 40.8% | [7] 20.5% | [8] 37.3% | [9] 103% | [10] 48.6%

C(=C\c1cn(-c2ccccc2)nc1-c1ccccc1)/c1nnc(-c2c[nH]c3ccccc23)o1
active: [3] 7.81% | [4] 9.62%
inactive: [1] 27% | [2] 61.5% | [5] 53.5% | [6] 40.9% | [7] 29.8% | [8] 59.2% | [9] 107% | [10] 45.5%

CC(C)C1=C[C@@]23CC[C@H]4[C@](C)(COCCC#N)CCC[C@]4(C)[C@H]2C[C@@H]1[C@@H]1[C@H]3[C@@H](OCCC#N)CC[C@@H]1OCCC#N
inactive: [1] 51.4% | [2] 20.2% | [3] 61.4% | [4] 59.5% | [5] 11.8% | [6] 48.4% | [7] 28.7% | [8] 52.8% | [9] 40.9% | [10] 31.4%

CCSc1nc(Cl)c(C#N)c(-c2ccc(F)cc2)n1
inactive: [1] 104% | [2] 37.7% | [3] 106% | [4] 105% | [5] 103% | [6] 94.9% | [7] 97.7% | [8] 92.7% | [9] 93.8% | [10] 82.3%

O=C(Nc1nc2ccc(C(F)(F)F)cc2s1)c1cc(Cl)ccc1O
inactive: [1] 25.9% | [6] 19.5% | [8] 14.6% | [10] 15.1%
active: [2] 5.73% | [3] -16.6% | [4] -10.5% | [5] -2.8% | [7] -31.2% | [9] -8.55%

OCCNc1nc(NCCO)nc(Nc2ccc(C3=NN(c4cc(Cl)cc(Cl)c4)C(c4ccc(Cl)cc4)C3)cc2)n1 (stereo not given)
active: [1] 0.477% | [2] 4.31% | [3] -43.7% | [4] 7.31% | [5] -57.8% | [7] -68.3% | [8] -45.2% | [10] 1.11%
inactive: [6] 19.1% | [9] 48.4%

Nc1c(C(=O)Nc2ccccn2)sc2nc3c(cc12)CCCC3
inactive: [1] 72% | [2] 14.1% | [3] 62.7% | [4] 66.5% | [5] 84.7% | [6] 62.4% | [7] 34% | [8] 39.3% | [9] 67.8% | [10] 18%

COc1cc(C(=O)Nc2cc(OC)c3ccn(C)c3c2)cc2c1C[C@]1(C)CC[C@@H](O)C(C)(C)[C@H]1O2
inactive: [1] 32.1% | [3] 31% | [4] 30.6% | [6] 27.3% | [9] 32.5%
active: [2] 9.98% | [5] -32.8% | [7] -44.2% | [8] -26.1% | [10] -32.7%

O=C1c2ccccc2C(=O)c2c1oc1c2c(=O)[nH]c2ccccc21
inactive: [1] 82% | [2] 55.2% | [3] 124% | [4] 10.3% | [5] 97.2% | [6] 91% | [7] 92.7% | [8] 90.3% | [9] 112% | [10] 73.4%

O=C(NCc1ccccc1)c1ccc2c(c1)NC(=O)[C@@H]1CCCN21
inactive: [1] 99.7% | [2] 106% | [3] 92.2% | [4] 103% | [5] 109% | [6] 95.6% | [7] 98.7% | [8] 105% | [9] 104% | [10] 95.8%

Nn1c(SCC(=O)Nc2ccc(Cl)cc2)nnc1-c1cc(F)c(Cl)cc1Cl
inactive: [1] 108% | [2] 77.4% | [3] 92.6% | [4] 81.8% | [5] 117% | [6] 97.4% | [7] 87.9% | [8] 92.9% | [9] 98.2% | [10] 96.9%

C=C1C(=O)O[C@H]2[C@H]1CC/C(COC(=O)c1cc3ccccc3o1)=C\CC[C@@]1(C)O[C@@H]21
inactive: [7] 74.8% | [9] 40.5%
active: [1] -24.2% | [2] -2.5% | [3] -70.3% | [4] -38.8% | [5] -83.4% | [6] 4.87% | [8] -40.7% | [10] -53.9%

COC(=O)c1ccc2c(c1)n(Cc1ccc3ccccc3c1)c[n+]2Cc1ccc2ccccc2c1
inactive: [1] 72.5% | [2] 20.6% | [4] 28.5% | [5] 69.3% | [6] 40.9% | [7] 58.7% | [8] 65.7% | [9] 42% | [10] 14.1%
active: [3] -4.4%

C=C(C)[C@@H]1CC[C@]2(C(N)=O)CC[C@]3(C)[C@H](CC[C@@H]4[C@@]5(C)CCCNC(C)(C)[C@@H]5CC[C@]43C)[C@@H]12
active: [2] 7.26%
inactive: [1] 92.4% | [3] 75% | [4] 62.4% | [5] 72.4% | [6] 85.8% | [7] 80.9% | [8] 65.4% | [9] 57.6% | [10] 86.8%
